Bioassay records from PubChem.
Shown are actives, neighbours in structure and some others; about 17% of the full set was active somewhere.
TGFb inhibitor = TGF-b pathway inhibition; HepG2 CAGA-GFP TGF-b/SMAD3 reporter, GFP fluorescence, 18 h; TGF-beta stimulated, 500 pg/mL final; Potency, µM (doses to about 46.1 µM), for inactives: top-dose activity, negative = inhibition, hits mostly inhibitors; AID 588855; hit rate 1.2% among 410,000; further: on the % scale 0 is the no-effect control and ±100 the full control effect; nearly all actives have a fitted effect of over 65% in size
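First, reporter cells (HEPG2 CAGA-GFP) rested 2 h at 37 degrees C. Next, compounds were pinned in and TGF-beta added to 500 pg/mL final. After 18 h, GFP was imaged per cell and summed per well.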
DT40 TDP1 CPT = DT40-hTDP1 cell growth loss with CPT; chicken DT40 Tdp1-/-;hTDP1 cells + 20 nM CPT, ATP luminescence, 48 h; Potency, µM (highest dose often 46.2 µM), inactives show at the highest dose activity change, negative = growth inhibition, usual class: inhibitors; hit rate 12% among 420,000; AID 686979; further: on the % scale 0 is the no-effect control and ±100 the full control effect; nearly all actives have a fitted effect of over 55% in size
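Chicken DT40 Tdp1-/- cells stably complemented with human TDP1 were seeded at 400 cells/well in medium containing 20 nM camptothecin, exposed to pin-transferred compounds, and grown at 37 °C for at least 48 hr. Viability was read as ATP luminescence.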
HepG2 viability = HepG2 cytotoxicity, counter-screen for TGF-b inhibitors; HepG2 CAGA-GFP viability, ATP luminescence, 18 h; Potency, µM (doses to about 46.1 µM), inactives show at the top dose activity change, negative = cytotoxicity, hits mostly cytotoxic; hit rate 0.76% among 410,000; AID 588856
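CellTiter-Glo luminescence gave cytotoxicity after 18 hours at 37 degrees C. The cells were HepG2 CAGA-GFP in 1% FBS DMEM, stimulated with 500 pg/mL TGF-beta after compound addition. %Activity was normalised to no-cell wells (complete cell-killing) and DMSO (no toxicity), and curves were fitted and classified.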
DT40 TDP1 no CPT = qHTS for Inhibitors of human tyrosyl-DNA phosphodiesterase 1 (TDP1): qHTS in cells in absence of CPT. DT40 Tdp1-/- hTDP1 cells, no CPT, ATP luminescence, 48 h. Potency, µM (top dose mostly 46.2 µM), without a hit: at the highest dose activity change, negative = growth inhibition, actives largely listed as inhibitors. AID 686978, 2013. hit rate 15% among 420,000; further: on the % scale 0 is the no-effect control and ±100 the full control effect; nearly all actives have a fitted effect of over 55% in size
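Growth of hTDP1-complemented DT40 Tdp1-knockout cells is measured by ATP luminescence after at least 48 hr compound exposure at 37 °C, with DMSO substituting for the 20 nM CPT used in the parallel screen.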
HT1080 IDH1KD tx = HT-1080 IDH1 knockdown cell toxicity (counter line) | HT-1080 IDH1 knockdown viability, ATP luminescence, 48 h | Potency, µM (titrated, usually from 46.1 µM), without a hit: top-dose activity, negative = toxicity, usual class: cytotoxic | hit rate 2% among 360,000 | AID 686971;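 further: 0% = DMSO wells and -100% = cell-free medium wells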
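Viability of IDH1-knockdown HT-1080 fibrosarcoma cells was assessed by CellTiter-Glo after 48 h at 37 °C with titrated compound; concentration-effect curves were classified by fit quality and response size.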
HT1080NT lethal = kills 2HG-producing HT-1080-NT fibrosarcoma cells | HT-1080-NT fibrosarcoma viability, CellTiter-Glo ATP luminescence, 48 h | Potency, µM (doses to about 46.1 µM), for the others: top-dose activity, negative = less viability, most hits filed as cytotoxic | hit rate 1.6% among 360,000;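 further: NT is the 2HG producing partner of a matched IDH1 knockdown line; 0% = DMSO-treated cells and -100% = media-only wells without cells; nearly all actives have a fitted effect of over 55% in size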
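HT-1080-NT; 750 cells/well; 5% FBS RPMI; 48 h compound, 37 degrees C; CellTiter-Glo luminescence; curve fitting and curve-class assignment.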
Numbers without * were called inactive; ? = inconclusive; . = no result given. The call rests on the fitted dose curve; in most records, active means well fitted curve in the direction sought with a large enough effect; inconclusive means small, poorly fitted or top-dose-only effect, or another doubt; inactive means no such curve, though single readings can be large; an effect the other way counts as inactive or inconclusive. Potency means the concentration at half of the fitted maximal effect.

SMILES	TGFb inhibitor	DT40 TDP1 CPT	HepG2 viability	DT40 TDP1 no CPT	HT1080 IDH1KD tx	HT1080NT lethal
COc1ccccc1OCCn1c(=S)[nH]c2ccccc21	-1%	18µM*	2%	?	?	-27%
Cc1noc2ncnc(Oc3ccc4ccccc4c3)c12	-2%	-4%	-51%	-7%	0%	9%
Cc1cn([C@H]2C[C@H](O)[C@@H](CNCc3ccc(CN(C)S(C)(=O)=O)o3)O2)c(=O)[nH]c1=O	1%	4%	5%	0%	2%	2%
CCOC(=O)c1nc2cc3n(c(C)c-2c1C)C(C)C(C)=C3C (configuration not stated)	2%	?	-5%	13µM*	-12%	-8%
COc1ccc(COC[C@H](C)[C@H](O[Si](C)(C)C)[C@@H](C)[C@H]2OC(=O)[C@H]2C)cc1	-12%	.	-11%	.	.	.
CCOc1cc(/C=C(\C#N)C(=O)Nc2cccc(C(=O)O)c2)ccc1OCc1ccc(Br)cc1	10%	?	-11%	29µM*	-5%	-5%
CN(CC(=O)Nc1ccc(Cl)c(C(F)(F)F)c1)C(=O)Cc1cccs1	-17%	?	-12%	?	-27%	-17%
CCn1c(=O)c(C(=O)CN(C)Cc2cccc(OC)c2OC)c(N)n(Cc2ccccc2)c1=O	14%	?	2%	15µM*	8%	?
O=C1/C(=C/c2ccccc2)NC(=S)N1C(c1ccccc1)c1ccccc1	-1%	4.6µM*	-58%	5.8µM*	9.2µM*	?
O=[N+]([O-])c1ccc(S(=O)(=O)NCC(c2cccnc2)N2CCc3ccccc3C2)cc1 (configuration not stated)	?	?	-15%	21µM*	-3%	5%
Cc1ccc(-c2cc(C(=O)N/N=C/c3ccc(Cl)cc3)n[nH]2)o1	10%	?	-16%	?	-4%	-3%
Cc1cc(-c2ccc([N+](=O)[O-])cc2)cc(C)n1	-15%	13%	-2%	-24%	-1%	1%
COc1ccccc1CNc1nc(NC(C)C)nc2ccsc12	?	12µM*	-11%	12µM*	?	?
CCc1nc(Nc2ccc(N3CCN(C(C)=O)CC3)cc2)c2oc3ccccc3c2n1	-4%	21µM*	-42%	13µM*	-22%	-9%
CN(C)CCCNc1nc2cc(-c3ccc(C(=O)N4CCN(C)CC4)cc3)sc2c(=O)n1C	31%	-1%	-35%	?	4%	-21%
CN=C(NC1CCCCC1)c1ccc([N+](=O)[O-])cc1	1%	2%	0%	5%	4%	4%
Cc1ccc(C)c(NS(=O)(=O)c2cc(C(=O)NCc3ccccn3)ccc2C)c1	5%	?	-11%	29µM*	-8%	-2%
Cc1cc(C)n(-c2ccc(C(=O)N3CCN(S(=O)(=O)c4ccc(Br)cc4Cl)CC3)cc2)n1	-16%	23µM*	-12%	16µM*	-23%	-24%
Cn1cc(C(=O)O)c(=O)c2cc(S(=O)(=O)N3CCOCC3)ccc21	?	16µM*	-32%	23µM*	.	.
Cc1ccc(C)c(NS(=O)(=O)c2cc(C(=O)NCCSC3CCCCC3)ccc2C)c1	?	?	-29%	23µM*	?	?
